Screening data: PubChem, several laboratories
BoNT A protease: inhibitors of Botulinum neurotoxin A light chain protease; multiplex microsphere protease substrate cleavage, flow cytometry; inhibition, % at 10 µM; 0.17% of 360,000 active
Bead autofluor: flagged as autofluorescent in microsphere protease counterscreen; 3.1% of 360,000 active; AID 624483; fluorescence intensity (no concentration beside the values); compound autofluorescence counterscreen, microsphere flow cytometry; hits give high values; in the data active = fluorescence intensity above about 16000; inconclusive = no clear call, values can overlap the other calls
SSB-PriA inh: blocks PriA binding to SSB C-terminal tail. AlphaScreen SSBct-PriA binding, biotinylated peptide. inhibition, % at 33 µM. 0.6% of 430,000 active. AID 1272365; in the data active = inhibition mostly above about 37%, no sharp cut-off; inactive = mostly below about 20%
BoNT F protease: BoNT F light chain protease inhibition. Multiplex microsphere protease cleavage assay, flow cytometry. inhibition, % at 10 µM. 0.22% of 360,000 active. AID 588497; in the data active = inhibition above about 35%, passing the limit was not always enough; inconclusive = no clear call, values can overlap the other calls
Anthrax LF prot: blocks Bacillus anthracis lethal factor protease; P15917; multiplex microsphere protease cleavage assay, LF; inhibition, % at 10 µM; 0.12% of 360,000 active
Hits are given with their value; 0 = inactive; ? = inconclusive; - = no result given. An excerpt weighted towards active compounds, which were near 3.1% of everything screened. Rule as the data show it, unless noted: active = inhibition above about 30%; inconclusive = no clear call, values can overlap the other calls; inactive = below that.

SMILES	BoNT A protease	Bead autofluor	SSB-PriA inh	BoNT F protease	Anthrax LF prot
CCN(CC)CCCOc1nc(C)nc2c1oc1ccccc12	0	23099	0	0	0
COc1nc(N(C#N)CC(N)=O)nc(N2CCCC2)n1	0	20491	0	0	0
Cc1cc2ccccn2c1C(=O)c1cc([N+](=O)[O-])cc([N+](=O)[O-])c1	0	0	49.1	0	0
CCSc1nc(C(F)(F)F)cc(=O)n1-c1ccccc1	?	20108	0	0	0
COc1ccc(OCc2nc(C#N)c(N3CCCC3)o2)cc1	-	-	80	-	-
O=C(CC(Cc1ccccc1)C(=O)O)Nc1ccc(F)cc1 (stereo unspecified)	0	0	0	?	0
Cc1ccc(-c2noc(CCCN3C(=O)c4ccccc4C3=O)n2)cc1	0	?	0	0	0
CN1CCN(C(=S)c2cn(Cc3cccc(F)c3)c3ccccc23)CC1	0	0	0	0	0
CS(=O)(=O)c1ccc(C(=O)N2CCc3ccccc3C2)cc1	0	0	0	0	0
Cc1ccc(-c2csc(NC(=O)/C=C/c3ccc([N+](=O)[O-])s3)n2)o1	-	-	0	-	-
Cc1ccc2c(c1)CCCN2C(=O)c1ccc2c(c1)OCO2	0	23514	0	0	0
Cc1ccc(-n2c(Cc3ccccc3)n[nH]c2=S)cc1	0	22337	0	0	0
O=C(NCCCn1ccnc1)C(=O)NCC1OCCN1S(=O)(=O)c1ccccc1 (stereo unspecified)	0	0	43	0	0
CCOC(=O)COc1ccc(S(=O)(=O)Nc2cccc(SC)c2)cc1	0	21447	0	0	0
Cc1ccc(N2C(=O)[C@@H]3Cc4ccccc4CN3C2=O)cc1	0	21075	0	0	0
C=CCn1c(O)c(C(C)=NCc2cccnc2)c(=O)[nH]c1=O	0	17471	0	0	0
COc1ccccc1C1(CNS(=O)(=O)c2ccc3c(c2)OCCO3)CCOCC1	-	-	0	-	-
Cc1cc(NC(=O)CCCn2nc(-c3cccnc3)ccc2=O)no1	-	-	0	-	-
CC(C)CC(=O)Nc1nnn(C)n1	0	18519	0	0	0
COc1cc(/C=C\C(=O)NCc2ccc3[nH]c(C)cc3c2)cc(OC)c1OC	0	0	0	0	0
COc1ccc(C(=O)Nc2cccc3cccnc23)cc1OC	0	23720	0	0	0
COc1ccc(NC(=O)CSc2nccn2Cc2ccccc2)cc1	0	0	45.6	0	0
O=C(Nc1ccccc1-c1ccccc1NC(=O)c1ccco1)c1ccco1	0	0	0	0	0
CCOC(=O)N1CCC(NC(=O)CCc2c(C)nc3ncnn3c2C)CC1	?	22017	0	0	0
CC(C(=O)Nc1ccc(Br)cc1C(=O)c1ccccc1)N1CCCCC1 (stereo unspecified)	0	19761	0	0	0
SMILES	BoNT A protease	Bead autofluor	SSB-PriA inh	BoNT F protease	Anthrax LF prot
O=S(=O)(Nc1ccc2c(c1)nc1n2CCN(Cc2ccccc2)C1)c1ccccc1	0	0	0	0	0
O=C(Nc1ccc2scnc2c1)c1ccc(N2C(=O)CCC2=O)cc1	-	-	0	-	-
CCn1c(=O)c2ccccc2n2c(SCC(=O)N3CCCc4ccccc43)nnc12	0	24095	0	0	0
O=C(Nc1c(C(=O)Nc2ccc3c(c2)OCO3)oc2ccccc12)c1cccs1	-	-	0	-	-
Cc1nc(-c2cccnc2)sc1C(=O)Nc1ccc(C(F)(F)F)cc1	?	22745	0	0	0
Cc1nnsc1C(=O)N1CCC(Oc2ccc(N(C)C)nn2)C1 (stereo unspecified)	-	-	0	-	-
COc1ccc(C(=O)c2nc3c(n2O)CCCC3)cc1OC	0	0	0	0	0
O=C(c1ccc(OC(F)(F)F)cc1)N1CCC(Oc2ncccc2Br)CC1	-	-	0	-	-
O=C(Nc1ccc(NS(=O)(=O)c2ccccc2)cc1)c1ccccc1	0	0	0	0	0
CCOC(=O)c1c(-c2ccccc2)nc2c(C)cccn12	0	0	0	0	0
COCCNc1c2c(nc3c(-c4ccccc4)c(C)nn13)CCCC2	0	23437	0	0	0
Cc1ccc(S(=O)(=O)N2CC(S(=O)(=O)CC(C)C)C2)s1	-	-	0	-	-
Cc1ccc(-c2csc(NC(=O)c3ccccc3Cl)n2)cc1C	-	-	0	-	-
COc1ccc(CCNC(=O)CSc2nncc(=O)n2N)cc1OC	-	-	0	-	-
Cc1ccc(C#N)c(SCc2ccc(C#N)cc2)n1	-	-	0	-	-
